Rows were chosen to be rich in hits. Some 7.1% of all compounds tested hit in one or more screens of this group.
ELG1 genotoxic: qHTS screen for small molecules that induce genotoxicity in human embryonic kidney (HEK293T) cells expressing luciferase-tagged ELG1 | actives 1.3% (n = 330,000) | HEK293T ELG1-luciferase reporter, luminescence, 16 h | Potency, µM (doses to about 46 µM), for inactives: at the top dose activity change, positive = activation, hits mostly activators; note: % of control where 0% means no effect; nearly all actives have a fitted effect of over 60% in size
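Genotoxic stress is detected as increased luminescence from luciferase-tagged ELG1 in HEK293T cells, measured with ONE-Glo after a 16 hr treatment at 37 °C.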
MCF10A rerep: A quantitative high throughput screen for small molecules that induce DNA re-replication in MCF 10a normal breast cells; MCF 10A DNA re-replication, Hoechst nuclear intensity, 48 h; actives 2.9% (n = 350,000); Potency, µM (highest dose often 46.1 µM), for inactives: at the top dose activity, positive = re-replication, hits mostly activators; note: % of control where 0% means no effect; nearly all actives have a fitted effect of over 50% in size
SW480 rereplic: A quantitative high throughput screen for small molecules that induce DNA re-replication in SW480 colon adenocarcinoma cells | actives 1.8% (n = 340,000) | Potency, µM (series often up to 46.1 µM), for inactives: at the top dose re-replication activation, actives largely listed as activators | AID 624297, 2012 | SW480 DNA re-replication, Hoechst DNA content imaging, 48 h; note: % of control where 0% means no effect; nearly all actives have a fitted effect of over 55% in size
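Readout is total intensity of Hoechst-stained nuclei, excited at 405 nm and collected at 500-530 nm. Compound treatment lasted 48 hr at 37 C in 5% CO2 before staining.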
p53 reactivator: qHTS assay for re-activators of p53 using a Luc reporter; H1299 p53-A138V BP100-luciferase reporter, luminescence, 24 h; Potency, µM (titrated, usually from 92.2 µM), without a hit: at the highest dose activity change, positive = activation, usual class: activators; actives 0.063% (n = 320,000); note: % of control where 0% means no effect; nearly all actives have a fitted effect of over 45% in size
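p53-null H1299 cells stably carrying temperature-sensitive p53-A138V and a BP100-luciferase reporter were pinned with compounds (4-point, 1:5 series) and held 24 hrs at 37 deg C. Luminescence was read 10 min after detection reagent.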
AT treatment: qHTS Assay for Identifying a Potential Treatment of Ataxia-Telangiectasia. F2112 A-T fibroblasts, KAP-1 phosphorylation AlphaLISA; neocarzinostatin DNA damage 30 min before lysis. Potency, µM (highest dose often 57.5 µM), inactives show at the top dose activation, actives largely listed as activators. actives 0.19% (n = 320,000). AID 485349, 2010; note: % of control where 0% means no effect; nearly all actives have a fitted effect of over 45% in size
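ATM-like activity read as KAP-1 phosphorylation via AlphaLISA donor/acceptor antibody pairs after lysis and 6 hr at 25C. Cells were ATM-null patient fibroblasts (F2112, hTERT), dosed 60 min, then exposed to the DSB inducer NCS for 30 min.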
ELG1 repair inh: qHTS screen for small molecules that inhibit ELG1-dependent DNA repair in human embryonic kidney (HEK293T) cells expressing luciferase-tagged ELG1 | HEK293T ELG1-luciferase reporter, luminescence, 16 h; DNA damage induced by 5-fluorouridine | Potency, µM (top dose mostly 46.1 µM), inactives show top-dose activity change, negative = inhibition, hits mostly inhibitors | actives 2.3% (n = 330,000) | AID 504467, 2011; note: % is set by controls: 0 for no effect and ±100 for the full control effect; nearly all actives have a fitted effect of over 55% in size
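In this reporter screen, reduction of luminescence relative to DMSO vehicle indicated activity. Compounds and 5-fluorouridine were added together to 2,000 cells per well, incubated for 16 hr at 37 °C, then developed with ONE-Glo.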
Numbers without * were called inactive. Calls come from the whole dose curve; as a rule, active = well fitted curve in the direction sought with a large enough effect; inconclusive = small, poorly fitted or top-dose-only effect, or another doubt; inactive = no such curve, though single readings can be large; an effect the other way counts as inactive or inconclusive. Potency is the fitted concentration of half-maximal effect.

What do the screens show for `CC(=O)NCc1ccc(-c2nc3ccccc3s2)cc1`?
ELG1 genotoxic: inconclusive; MCF10A rerep: 4.6%; SW480 rereplic: -38.7%; p53 reactivator: -3.7%; AT treatment: 0.1%; ELG1 repair inh: inconclusive

Results for O=C(CCCOc1ccc(Cl)cc1Cl)NCCCn1ccnc1 ?
ELG1 genotoxic: -3.9%; MCF10A rerep: 1.0%; SW480 rereplic: -4.5%; p53 reactivator: 1.0%; AT treatment: 4.4%; ELG1 repair inh: -2.5%

Results for CC(=O)Nc1ccc(NC(=O)Cc2ccc(-c3ccccc3)cc2)cc1 ?
ELG1 genotoxic: 1.3%; MCF10A rerep: 8.2%; SW480 rereplic: -1.6%; p53 reactivator: -7.0%; AT treatment: -5.4%; ELG1 repair inh: 6.6%

What do the screens show for `Cc1cc(C(F)(F)F)c(C#N)c(SCC(=O)Nc2nc3cc(Br)ccc3s2)n1`?
ELG1 genotoxic: 5.1%; MCF10A rerep: 13µM*; SW480 rereplic: inconclusive; p53 reactivator: inconclusive; ELG1 repair inh: inconclusive

What do the screens show for `O=C(NCc1ccccc1C(F)(F)F)c1cccc2c1C(=O)c1ccc(N3CCOCC3)cc1S2(=O)=O`?
ELG1 genotoxic: 4.8%; MCF10A rerep: 14.7%; SW480 rereplic: 0.7%; p53 reactivator: 4.2%; AT treatment: 4.2%; ELG1 repair inh: 5.17µM*

What do the screens show for `CC(=O)Nc1ccc(S(=O)(=O)NCCC(=O)Nc2cc(C)ccn2)cc1`?
ELG1 genotoxic: 23.1%; MCF10A rerep: 7.4%; SW480 rereplic: -1.0%; p53 reactivator: 2.0%; AT treatment: 0.2%; ELG1 repair inh: 10.1%

What do the screens show for `CCCc1nc2oc3c(NCCCN(C)C)ncnc3c2c2c1CCCC2`?
ELG1 genotoxic: 7.0%; MCF10A rerep: 14.6µM*; SW480 rereplic: inconclusive; p53 reactivator: 1.2%; AT treatment: -4.6%; ELG1 repair inh: inconclusive

Results for COC(=O)[C@]1(Cc2ccccc2)N[C@H](CN(C)C(=O)Nc2ccc(C)cc2)[C@@H]2C(=O)N(C)C(=O)[C@@H]21 ?
ELG1 genotoxic: 0.2%; MCF10A rerep: inconclusive; SW480 rereplic: 24.1%; p53 reactivator: -0.4%; AT treatment: 2.6%; ELG1 repair inh: 6.6%

How did COc1ccc(CNCCC(c2ccccc2)C2CCOC(C)(C)C2)cc1 (configuration not stated) do in these assays?
ELG1 genotoxic: -9.3%; MCF10A rerep: 1.6%; SW480 rereplic: 0.4%; p53 reactivator: -4.0%; AT treatment: -4.2%; ELG1 repair inh: -13.7%

Results for COc1cc(/C=C2\SC(=O)NC2=O)ccc1Oc1ccc([N+](=O)[O-])cn1 ?
ELG1 genotoxic: 0.4%; MCF10A rerep: inconclusive; SW480 rereplic: 4.7%; p53 reactivator: 2.9%; AT treatment: -3.8%; ELG1 repair inh: 20.6µM*

How did O=C(COC(=O)CCC(=O)c1ccc(F)cc1)NCCc1ccccc1 do in these assays?
ELG1 genotoxic: 1.9%; MCF10A rerep: -12.1%; SW480 rereplic: -15.1%; p53 reactivator: 26.8%; AT treatment: 5.3%; ELG1 repair inh: 6.8%

What do the screens show for `COc1cc(-c2noc(-c3ccccc3C(=O)NCc3ccco3)n2)cc(OC)c1OC`?
ELG1 genotoxic: -19.8%; MCF10A rerep: inconclusive; SW480 rereplic: 0.0%; p53 reactivator: -13.2%; AT treatment: -0.7%; ELG1 repair inh: 4.61µM*

What do the screens show for `CCCCCCCCOc1ccccc1C(=O)Nc1ccc(C(=O)OCC[N+](C)(CC)CC)cc1`?
MCF10A rerep: 26.6µM*; SW480 rereplic: -1.5%

How did CCOC(=O)NNC(=O)CCn1c2c(c3ccccc31)CCCC2 do in these assays?
ELG1 genotoxic: -10.1%; MCF10A rerep: 1.7%; SW480 rereplic: 4.0%; p53 reactivator: -6.2%; AT treatment: 0.1%; ELG1 repair inh: 18.3µM*

What do the screens show for `Cc1ccc2cc(C#N)c(N3CCCN(C(=O)C4CCCO4)CC3)nc2c1C` (configuration not stated)?
ELG1 genotoxic: -12.9%; MCF10A rerep: 20.6µM*; SW480 rereplic: 19.5%; p53 reactivator: -2.1%; AT treatment: 1.4%; ELG1 repair inh: inconclusive

What do the screens show for `Cc1cc(C)c2nc(/N=C(\N)NC(=O)c3ccccc3)nc(C)c2c1`?
ELG1 genotoxic: 1.0%; MCF10A rerep: 20.4%; SW480 rereplic: -6.4%; p53 reactivator: 5.8%; AT treatment: -7.0%; ELG1 repair inh: 5.9%

How did O=C(NCCOc1ccccc1F)C1CC(=O)N(c2ccc3c(c2)OCCO3)C1 (configuration not stated) do in these assays?
ELG1 genotoxic: 2.2%; MCF10A rerep: -2.0%; SW480 rereplic: -3.4%; p53 reactivator: 1.5%; AT treatment: 0.5%; ELG1 repair inh: 2.4%

How did COc1ccc(-c2cc(C(=O)Nc3c(C)n(C)n(-c4ccccc4)c3=O)c3ccccc3n2)cc1OC do in these assays?
ELG1 genotoxic: -6.0%; MCF10A rerep: 0.8%; SW480 rereplic: -3.7%; p53 reactivator: -3.2%; AT treatment: -5.4%; ELG1 repair inh: 7.3µM*

Results for COc1ccc(NC(=O)CCC(=O)Nc2nnc(CC(C)C)s2)cc1Cl ?
ELG1 genotoxic: 1.6%; MCF10A rerep: -0.9%; SW480 rereplic: -4.2%; p53 reactivator: 0.5%; AT treatment: -3.4%; ELG1 repair inh: 7.0%

How did Cc1ccc2nc3c(cc(C(=O)NCC4CCCO4)c(=N)n3CC3CCCO3)c(=O)n2c1 (configuration not stated) do in these assays?
ELG1 genotoxic: 0.3%; MCF10A rerep: 2.91µM*; SW480 rereplic: inconclusive; p53 reactivator: 2.2%; AT treatment: -0.6%; ELG1 repair inh: 7.7%

Results for O=C(NC(=S)NC(c1ccccc1)c1ccncc1)c1ccccc1 (configuration not stated) ?
ELG1 genotoxic: -10.8%; MCF10A rerep: 15.0%; SW480 rereplic: -0.1%; p53 reactivator: -9.6%; AT treatment: 0.8%; ELG1 repair inh: 18.4µM*

Results for N#Cc1c(SCC(=O)Nc2nc3ccccc3s2)sc2c(O)cc(=O)[nH]c12 ?
ELG1 genotoxic: 1.4%; MCF10A rerep: inconclusive; SW480 rereplic: 18.4µM*; p53 reactivator: inconclusive; AT treatment: 4.1%; ELG1 repair inh: inconclusive

What do the screens show for `O=C(CCS(=O)(=O)Cc1ccccc1)Nc1nncs1`?
ELG1 genotoxic: 1.1%; MCF10A rerep: inconclusive; SW480 rereplic: 20.6µM*; p53 reactivator: 2.9%; AT treatment: -0.5%; ELG1 repair inh: 17.5%

Screening data as filed in PubChem.
